# Source: publication PMC5540273 (PLoS ONE, 2017)
# Read-outs that look alike come from different tables or passages of the source.
# Experiments:
# FGFR1 = settings: concentration: 1 μM, replicates: in singlicate; n = 1
# FGFR2 = settings: concentration: 1 μM, replicates: in singlicate; n = 1
# FGFR3 = settings: concentration: 1 μM, replicates: in singlicate; n = 1
# FGFR4 = settings: concentration: 1 μM, replicates: in singlicate; n = 1
# FGR = settings: concentration: 1 μM, replicates: in singlicate; n = 1
# FLT1 = settings: concentration: 1 μM, replicates: in singlicate; n = 1
# FLT3-autoinhibited = settings: concentration: 1 μM, replicates: in singlicate; n = 1
# FLT3 = settings: concentration: 1 μM, replicates: in singlicate; n = 1
# FLT4 = settings: concentration: 1 μM, replicates: in singlicate; n = 1
# FRK = settings: concentration: 1 μM, replicates: in singlicate; n = 1
# FYN = settings: concentration: 1 μM, replicates: in singlicate; n = 1
# GAK = settings: concentration: 1 μM, replicates: in singlicate; n = 1
# GCN2(Kin.Dom.2,S808G) = tested on: T1, GCN2(Kin.Dom.2,S808G); settings: concentration: 1 μM, replicates: in singlicate; n = 1
# T1 construct: gene EIF2AK4
# GRK1 = settings: concentration: 1 μM, replicates: in singlicate; n = 1
# GRK2 = tested on: T2, GRK2; settings: concentration: 1 μM, replicates: in singlicate; n = 1
# T2 construct: gene ADRBK1
# GRK3 = tested on: T3, GRK3; settings: concentration: 1 μM, replicates: in singlicate; n = 1
# T3 construct: gene ADRBK2
# GRK4 = settings: concentration: 1 μM, replicates: in singlicate; n = 1
# GRK7 = settings: concentration: 1 μM, replicates: in singlicate; n = 1
# GSK3A = settings: concentration: 1 μM, replicates: in singlicate; n = 1
# GSK3B = settings: n = 1
# [1] = concentration: 1 μM, replicates: in singlicate
# 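Note: KINOMEscan kinase panel screen.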
structure (smiles),measurement,setting,value
O=C(Nc1cccc(Oc2ccc3nc(NC(=O)C4CC4)cn3n2)c1)c1ccccc1C(F)(F)F,%Inh,FGFR1,1%
same,%Inh,FGFR2,23%
same,%Inh,FGFR3,0%
same,%Inh,FGFR4,2%
same,%Inh,FGR,55%
same,%Inh,FLT1,99.7%
same,%Inh,FLT3-autoinhibited,0%
same,%Inh,FLT3,20%
same,%Inh,FLT4,99.9%
same,%Inh,FRK,30%
same,%Inh,FYN,33%
same,%Inh,GAK,4%
same,%Inh,"GCN2(Kin.Dom.2,S808G)",7%
same,%Inh,GRK1,9%
same,%Inh,GRK2,0%
same,%Inh,GRK3,0%
same,%Inh,GRK4,46%
same,%Inh,GRK7,0%
same,%Inh,GSK3A,7%
same,%Inh,GSK3B; [1],0%
COc1ccc(Nc2nccc(N3CCC(NC(=O)Nc4cccc(OC)c4)C3)n2)cc1 (centres unmarked) [GSK1379742],%Inh,FGFR1,5%
same,%Inh,FGFR2,7%
same,%Inh,FGFR3,5%
same,%Inh,FGFR4,0%
same,%Inh,FGR,17%
same,%Inh,FLT1,36%
same,%Inh,FLT3-autoinhibited,20%
same,%Inh,FLT3,35%
same,%Inh,FLT4,0%
same,%Inh,FRK,8%
same,%Inh,FYN,0%
same,%Inh,GAK,23%
same,%Inh,"GCN2(Kin.Dom.2,S808G)",6%
same,%Inh,GRK1,0%
same,%Inh,GRK2,0%
same,%Inh,GRK3,22%
same,%Inh,GRK4,0%
same,%Inh,GRK7,0%
same,%Inh,GSK3A,13%
same,%Inh,GSK3B; [1],2%
CCS(=O)(=O)c1ccc(OC)c(Nc2nccc(-c3c(-c4cccc(NC(=O)c5c(F)cccc5F)c4)nn4ncccc34)n2)c1 [GSK326180],%Inh,FGFR1,0%
same,%Inh,FGFR2,0%
same,%Inh,FGFR3,16%
same,%Inh,FGFR4,16%
same,%Inh,FGR,64%
same,%Inh,FLT1,90%
same,%Inh,FLT3-autoinhibited,0%
same,%Inh,FLT3,0%
same,%Inh,FLT4,29%
same,%Inh,FRK,61%
same,%Inh,FYN,53%
same,%Inh,GAK,0%
same,%Inh,"GCN2(Kin.Dom.2,S808G)",8%
same,%Inh,GRK1,0%
same,%Inh,GRK2,0%
same,%Inh,GRK3,17%
same,%Inh,GRK4,0%
same,%Inh,GRK7,0%
same,%Inh,GSK3A,12%
same,%Inh,GSK3B; [1],2%
Cc1ccc(C(=O)Nc2ccc(Nc3ccnc4cc(-c5nccs5)ccc34)cc2O)cc1.Cl [GW494702],%Inh,FGFR1,0%
same,%Inh,FGFR2,35%
same,%Inh,FGFR3,13%
same,%Inh,FGFR4,0%
same,%Inh,FGR,73%
same,%Inh,FLT1,14%
same,%Inh,FLT3-autoinhibited,0%
same,%Inh,FLT3,14%
same,%Inh,FLT4,0%
same,%Inh,FRK,67%
same,%Inh,FYN,25%
same,%Inh,GAK,10%
same,%Inh,"GCN2(Kin.Dom.2,S808G)",0%
same,%Inh,GRK1,17%
same,%Inh,GRK2,0%
same,%Inh,GRK3,41%
same,%Inh,GRK4,17%
same,%Inh,GRK7,0%
same,%Inh,GSK3A,0%
same,%Inh,GSK3B; [1],7%
CC(=O)N1CCN(c2ccc(Nc3nccc(-c4sc(C(C)C)nc4-c4cccc(NS(=O)(=O)c5cccc(Cl)c5)c4)n3)cn2)CC1 [GSK1660437],%Inh,FGFR1,20%
same,%Inh,FGFR2,0%
same,%Inh,FGFR3,7%
same,%Inh,FGFR4,0%
same,%Inh,FGR,78%
same,%Inh,FLT1,81%
same,%Inh,FLT3-autoinhibited,9%
same,%Inh,FLT3,33%
same,%Inh,FLT4,82%
same,%Inh,FRK,70%
same,%Inh,FYN,73%
same,%Inh,GAK,90.9%
same,%Inh,"GCN2(Kin.Dom.2,S808G)",100%
same,%Inh,GRK1,0%
same,%Inh,GRK2,12%
same,%Inh,GRK3,0%
same,%Inh,GRK4,30%
same,%Inh,GRK7,0%
same,%Inh,GSK3A,12%
same,%Inh,GSK3B; [1],10%
COc1cc(Nc2ncc3c(C)nc(-c4cc5ccccc5[nH]4)n3n2)cc(OC)c1OC [GW869516],%Inh,FGFR1,35%
same,%Inh,FGFR2,21%
same,%Inh,FGFR3,30%
same,%Inh,FGFR4,15%
same,%Inh,FGR,40%
same,%Inh,FLT1,23%
same,%Inh,FLT3-autoinhibited,75%
same,%Inh,FLT3,96.3%
same,%Inh,FLT4,1%
same,%Inh,FRK,39%
same,%Inh,FYN,30%
same,%Inh,GAK,34%
same,%Inh,"GCN2(Kin.Dom.2,S808G)",88%
same,%Inh,GRK1,0%
same,%Inh,GRK2,0%
same,%Inh,GRK3,0%
same,%Inh,GRK4,19%
same,%Inh,GRK7,0%
same,%Inh,GSK3A,0%
same,%Inh,GSK3B; [1],0%
C[C@@H]1CC[C@@H](C(=O)Nc2ccccc2)CN1c1cc(-c2ccc3c(N)n[nH]c3c2)nc(N)n1 [GSK2286062],%Inh,FGFR1,0%
same,%Inh,FGFR2,0%
same,%Inh,FGFR3,4%
same,%Inh,FGFR4,0%
same,%Inh,FGR,19%
same,%Inh,FLT1,0%
same,%Inh,FLT3-autoinhibited,0%
same,%Inh,FLT3,0%
same,%Inh,FLT4,0%
same,%Inh,FRK,0%
same,%Inh,FYN,25%
same,%Inh,GAK,19%
same,%Inh,"GCN2(Kin.Dom.2,S808G)",0%
same,%Inh,GRK1,0%
same,%Inh,GRK2,0%
same,%Inh,GRK3,10%
same,%Inh,GRK4,0%
same,%Inh,GRK7,0%
same,%Inh,GSK3A,0%
same,%Inh,GSK3B; [1],0%
CC(C)c1nc(-c2cccc(NS(=O)(=O)c3c(F)cccc3F)c2F)c(-c2ccnc(Nc3ccc(N4CCOCC4)nc3)n2)s1 [GSK2008607],%Inh,FGFR1,60%
same,%Inh,FGFR2,82%
same,%Inh,FGFR3,67%
same,%Inh,FGFR4,48%
same,%Inh,FGR,98.7%
same,%Inh,FLT1,98.6%
same,%Inh,FLT3-autoinhibited,0%
same,%Inh,FLT3,70%
same,%Inh,FLT4,99.9%
same,%Inh,FRK,98.8%
same,%Inh,FYN,98.2%
same,%Inh,GAK,96.1%
same,%Inh,"GCN2(Kin.Dom.2,S808G)",100%
same,%Inh,GRK1,100%
same,%Inh,GRK2,0%
same,%Inh,GRK3,0%
same,%Inh,GRK4,0%
same,%Inh,GRK7,0%
same,%Inh,GSK3A,53%
same,%Inh,GSK3B; [1],21%
Oc1cc(Nc2ccnc3cc(I)ccc23)ccc1F [GW552771],%Inh,FGFR1,23%
same,%Inh,FGFR2,0%
same,%Inh,FGFR3,13%
same,%Inh,FGFR4,0%
same,%Inh,FGR,84%
same,%Inh,FLT1,44%
same,%Inh,FLT3-autoinhibited,0%
same,%Inh,FLT3,0%
same,%Inh,FLT4,45%
same,%Inh,FRK,72%
same,%Inh,FYN,62%
same,%Inh,GAK,85%
same,%Inh,"GCN2(Kin.Dom.2,S808G)",8%
same,%Inh,GRK1,0%
same,%Inh,GRK2,0%
same,%Inh,GRK3,65%
same,%Inh,GRK4,10%
same,%Inh,GRK7,0%
same,%Inh,GSK3A,17%
same,%Inh,GSK3B; [1],0%
Nc1n[nH]c2cnc(-c3ccccc3)cc12 [SB-642124],%Inh,FGFR1,2%
same,%Inh,FGFR2,35%
same,%Inh,FGFR3,16%
same,%Inh,FGFR4,13%
same,%Inh,FGR,32%
same,%Inh,FLT1,0%
same,%Inh,FLT3-autoinhibited,0%
same,%Inh,FLT3,0%
same,%Inh,FLT4,8%
same,%Inh,FRK,10%
same,%Inh,FYN,25%
same,%Inh,GAK,13%
same,%Inh,"GCN2(Kin.Dom.2,S808G)",11%
same,%Inh,GRK1,0%
same,%Inh,GRK2,0%
same,%Inh,GRK3,42%
same,%Inh,GRK4,10%
same,%Inh,GRK7,0%
same,%Inh,GSK3A,40%
same,%Inh,GSK3B; 1 µM,25%
